# Results: the supplement of paper PMC11417369
# ± gives the standard deviation of the averaged measurements. The full ranking holds about 25,000 sequences; the median of “ln(normalized median fluorescence intensity)” is about 8.9, and the highest 2% start at about 10. This is one part of a sample in which the highest values are shown more often than they occur.
# Test system: PfAP2-LT AP2 domain (GST-tagged)
# Test: gcPBM binding intensity (ln(normalized median fluorescence intensity)); higher = stronger DNA binding
# Method in brief: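 Probes on an Agilent 4 × 180k array were primer-extended, double-stranded and 36 bp long, taken from intergenic genomic regions, with negative controls added. GST-tagged P. falciparum DNA-binding domains from E. coli, about 25 μg on average, were applied to the array for 1 h in 1× PBS containing 1% milk, 0.2 mg/ml BSA, 0.5% salmon testes DNA and 0.03% Triton X-100. Binding intensity, obtained after Alexa488 anti-GST antibody detection and a 488 nm scan, is the highest Masliner-normalised natural-log median intensity across replicate spots of either probe orientation.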
row,Sequence,gcPBM binding intensity (ln)
1,ATATAATGTGTAGGCCGTATTTACGTTTGGCAATCA [CACACA_negctrl_site1130],8.99 ± 0.56
2,TATTGTAAGAAAGGCACACAGATAAAATTATTATAT [CACACA_site2921],8.83 ± 0.51
3,GATACAAAATGGGGAACACACACATATATATATATA [CACACA_site9278],10.1 ± 0.22
4,AAAAAAAAAAGACACACACACACATAAATATAAATA [CACACA_site6215],10.2 ± 0.42
5,TACAGATAAAAGTACACACACACACCGATATATATA [CACACA_site4675],10.12 ± 0.099
6,AAAATTTAATATAATGCACACATAAAAAAAAAATCA [CACACA_site7882],8.87 ± 0.42
7,AATATAAATAAAAACACACACAATGGTACCTATATA [CACACA_site7688],9.3 ± 0.39
8,GGAATAACCGGACACACACACACATATATATATATA [CACACA_site5874],10.39 ± 0.057
9,ATAATATAATAATACACACTCATTATATATATAAAG [CACACA_site3956],8.82 ± 0.43
10,AAAAAAAAAACATACACACACATATAGATTTATATG [CACACA_site6847],9.31 ± 0.35
11,CGAGCAAGACGGGGTGCACACAAACTAATATGCCGA [CACACA_site7936],9.55 ± 0.5
12,TTGAAATATACGTAAGTAAATTTCATTTGGTTGTGT [XGTACX_negctrl_site600],8.77 ± 0.47
13,AGAAGCATACATCAAGCACACACACCCACACCCACA [CACACA_site8014],10 ± 0.37
14,TACACAAGCAGACACACACACATATATATATATATA [CACACA_site1270],10.42 ± 0.071
15,AAAAAAAAAAAAAAAACACACATACATACATACATA [CACACA_site6125],9.26 ± 0.41
16,CACACGCACGAACACACACACATATAAATATAAATA [CACACA_site6299],9.71 ± 0.44
17,AAATTATGTGCCAATACACACACACCGATATATATA [CACACA_site8050],9.92 ± 0.21
18,ATTGTATAAAAATGTACATGCAATAAATTTAGTTCT [TGCATGCA_site675],8.77 ± 0.42
19,TACAGATATAAACACACACACATATATATATATATA [CACACA_site4846],10.05 ± 0.092
20,ATAAATACTAGGCACACACACATATATATATATATA [CACACA_site2080],10.4 ± 0.014
21,TATATGTAAATGGACACACACATATATATATATATA [CACACA_site3659],10 ± 0.13
22,AAAAAATATTGAAGTACACACATTATAAACTTTTTT [CACACA_site5029],8.86 ± 0.49
23,TATAAACACCCATATAAACACACATATAAACCAACA [CACACA_site8790],9.31 ± 0.28

row,Sequence,gcPBM binding intensity (ln)
1,TATGTAACCTGTTTTACACACCCCCACCCCCCTCTT [CACACA_site319],10.09 ± 0.05
2,AACCACATACATATAACACACATATACAATATATAT [CACACA_site8607],9.29 ± 0.39
3,GTATGTATGTATGTATGTACGTATGTATGTATATAT [XGTACX_site3369],9.2 ± 0.36
4,AATAAAATATAATAATTAATATATATATATATATAA [GTGCAC_negctrl_site457],8.65 ± 0.45
5,GATGATACAAAGTAATGTACATAAATACACATATTG [XGTACX_site3177],9.03 ± 0.44
6,CAAAAGGATAGGCACACACACACACCGATATATATA [CACACA_site8685],10.1 ± 0.21
7,ATATATATATATATATGTACATATGTCAACTGTCTA [XGTACX_site8636],10.1 ± 0.43
8,TTAAATAGCTGTAATTGTACAAATAAATACATAAAT [XGTACX_site3097],8.82 ± 0.38
9,TAGATACATAAACACACACACACATACATATATACA [CACACA_site9139],10.2 ± 0.23
10,GAATTATATACTTATTGTACAAAAAAAAAAAAAAAA [XGTACX_site3193],8.36 ± 0.4
11,TAAAACAAAATGGTAACACACACATATATATATATA [CACACA_site8590],9.87 ± 0.15
12,CAAGAAAATGGACACACACACATATATATATATATA [CACACA_site6010],10.37 ± 0.092
13,TGAATAAATATATATACACACATATATGTATATATT [CACACA_site1642],8.95 ± 0.37
14,AAACAAAAAATATATACACACTAAACATAAAAAAAA [CACACA_site4185],9.02 ± 0.46
15,ATGGACATTTTATAAATCACAATGGATATTTTATAA [CACACA_negctrl_site1830],8.41 ± 0.42
16,AAATAGGGAATTTATGCACACAGTTAAGGGGGAAAA [CACACA_site2071],9.28 ± 0.26
17,AAAAAAGCAATATGATGTACATTTACTTTGTGAAAG [XGTACX_site4450],8.73 ± 0.46
18,ATAAAAAAGAAACAAACACACATACATACAAACAAA [CACACA_site4256],9.47 ± 0.33
19,TCTCATAGTAAACACACACACACACCCACATATATA [CACACA_site5034],9.97 ± 0.071
20,AAATCGTGCACGGACACATGCAGTAGCCGAGAATTA [TGCATGCA_site733],9.12 ± 0.38
21,AAAAATAACATATAAACACACATATAGATTTATATA [CACACA_site7738],8.94 ± 0.37
22,ATAATTAACAAATACACACACACACCCAGACAAAAA [CACACA_site4445],10.2
23,CATAGGAACATAAGTTGTACGCTATACATACAACAT [XGTACX_site1054],9.05 ± 0.45

row,Sequence,gcPBM binding intensity (ln)
1,TACAGACATAGACACACACACACGCATAAAAAAAAA [CACACA_site6820],10 ± 0.51
2,AAACTTGACGAACACACACACACATATATAAAAAAA [CACACA_site6494],10.1 ± 0.4
3,AGCAGACACCAACACACACACATATATATATATATA [CACACA_site337],10.4 ± 0.13
4,AATATTTTAATGCACACACACAAAAAAAAAAAAAAA [CACACA_site7374],9.18 ± 0.33
5,TACATAAATTAAAACACACACACACCCAAAAAAAAA [CACACA_site2261],9.9 ± 0.22
6,TGAAAAAAGAAAAATACACACATATAATATAATATA [CACACA_site2255],9.02 ± 0.49
7,ATAAGAAAAGGACACACACACAAAAAAAAAAAAAAA [CACACA_site7351],9.48 ± 0.51
8,CACACGCACGAACACACACACACACGCATATAAATA [CACACA_site6302],10.2 ± 0.3
9,TACACGCAGAAACACACACACACACCCATATATATA [CACACA_site637],10.1 ± 0.28
10,TAGATACATACACGCACACACATATATAAATAAATA [CACACA_site6157],9.68 ± 0.35
11,ATATATGGGGCGCAGGAAAAGAGTTTTGGAAATAAA [CACACA_negctrl_site1265],8.98 ± 0.55
12,AGCACACCCACAAAAACACACACAAAGGTGTTCTTA [CACACA_site8355],9.39 ± 0.42
13,TATTATATATATGGAAGTACAGGTATATCGTTTTTC [XGTACX_site3771],8.73 ± 0.4
14,TTATAATAAAATGAATATATATAATTTAAAATATTT [CACACA_negctrl_site1651],8.27 ± 0.54
15,AAAAAATCAAAACACACACACACACCCAAAAAAAAA [CACACA_site1444],10.2 ± 0.37
16,AGGACAAGGGTTACATGTACATATATATATATATAT [XGTACX_site901],10.2 ± 0.14
17,AAAACATACATATATACACACATATATATATATATA [CACACA_site1852],9.97 ± 0.53
18,AAATAACATAATAAGGGTACATTAATTTCGATAATG [XGTACX_site835],8.77 ± 0.4
19,ACAAGAACAGAACGTACACACACATATATATATATA [CACACA_site9143],10.175 ± 0.0071
20,AAAAAAAATCAAATGGGTACTTATTCTTAATAATAT [XGTACX_site3792],8.61 ± 0.33
21,AGGAAAAAAGAAAAAACACACATAAATATATATATA [CACACA_site3085],9.11 ± 0.38
22,GCGTTGTTTTTAAAAAGTACATTTTTATATAAGTTA [XGTACX_site8780],8.54 ± 0.46
23,AAAAAGAAAAAACGAAGTACAATTATAAGATTATAT [XGTACX_site410],8.86 ± 0.47

row,Sequence,gcPBM binding intensity (ln)
1,CGTATTTATATAATTACACACCATATTATAATTATT [CACACA_site3760],8.84 ± 0.44
2,AAAAAAAATAAACACACACACATACCCATAAATATA [CACACA_site5980],10 ± 0.13
3,TCTTGTATACGGCATGCATGTTAGCACATACGGACA [TGCATGCA_site146],8.9 ± 0.32
4,TTTGCCATAAAACACACACACATGTAAACCCCCTTT [CACACA_site1646],9.76 ± 0.2
5,CATACACCCATACATACACACATACATACACCCATA [CACACA_site5124],9.56 ± 0.31
6,AAGAGTTTGAAGTTTGCACACTACGTTAAAAATAAA [CACACA_site3939],8.72 ± 0.59
7,GTGTAAATATAATTAGTTTCACAAAACAAATATTTA [CACACA_negctrl_site717],8.61 ± 0.42
8,ACAGAAAAAAGACACACACACATAATATACATACAT [CACACA_site6991],10.1 ± 0.42
9,CATTAAACCGTGGGAGCACACACACCCACCCACCCA [CACACA_site8000],9.57 ± 0.2
10,TCTTTTTGCATGTGTGTGCGCACAAAATACACAAAA [GTGCAC_site9718],9.39 ± 0.3
11,GTGGTTGTAATGGTGGTGCATATTGTATATTATGTT,9.515 ± 0.078
12,AAAAAAAAAAGACACACACACATATTTATTTATATA [CACACA_site6484],9.67 ± 0.4
13,CCCATGTAATATTAAACACACACTCATATAACACAA [CACACA_site7906],9.36 ± 0.26
14,TACATATATATAAATACACACACACCCACCTTATAA [CACACA_site9346],9.88 ± 0.15
15,ACATATATATATAAATATATATATATATAAATATAT [CACACA_negctrl_site895],9.03 ± 0.28
16,ACATATAAATATATTACACACACACTAAAAAAATAA [CACACA_site6209],9.69 ± 0.27
17,ACCCATATAATATATACACACATATATATATATATA [CACACA_site4731],9.855 ± 0.035
18,ATGTAATATTTACAACGTACAAATTATAAACATATT [XGTACX_site603],8.88 ± 0.35
19,ATATATATATATATATGTACACACATCAATCATATT [XGTACX_site4005],9.96 ± 0.33
20,AGGAACATTTACGCCCCACACACCTACCAACAAAAA [CACACA_site3827],9.59 ± 0.23
